The text below walks through data of PubChem BioAssay.

Assay [1] can be described thus: compounds binding Alexa647 anti-His antibody – biochemical, small-molecule microarray, 635 nm fluorescence, artefact control for SMM control protein annotation, primary screen (AID 1128).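 Further: score merges feature fluorescence with signal-to-noise for each printed compound spot.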 To be noted: higher = more signal.
In assay [2] the test system is Human papillomavirus type 1a E7 protein (residues 1-88). Description: HPV1a E7 small-molecule binders, primary screen, biochemical, small-molecule microarray, residues 1-88, 635 nm (AID 1129). To be noted: small-molecule microarray binding, fluorescence 635 nm; higher = more signal.
The target of assay [3] is Focal adhesion kinase 1 (Homo sapiens) (UniProt Q05397). Description: PTK2 protein binding on printed compound slides – biochemical, small-molecule microarray, 635/667 nm fluorescence, BSA, DTT, primary screen (AID 1130).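 Further: composite of spot emission at 667 nm and signal to noise over triplicate slides.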 Particulars: 635 nm fluorescence, higher = more signal.
Assay [4] relates to Fibrinogen (Alexa647-labelled). Description: Alexa647-fibrinogen binding to printed small molecules – biochemical, small-molecule microarray, 635/667 nm fluorescence, artefact control for SMM control-protein annotation, profiling panel (AID 1131).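 Further: z-score merges 667 nm fluorescence with per-spot signal-to-noise over triplicate slides.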 To be noted: fibrinogen-A647 binding fluorescence, higher = more signal.
Assay [5] deals with Follistatin (Homo sapiens) (UniProt P19883). Description: FST protein binding to printed compounds – biochemical, small-molecule microarray, 635/667 nm fluorescence, primary screen (AID 1132). To be noted: 635 nm fluorescence, higher = more signal.
The target of assay [6] is Fibroblast growth factor 2 (Homo sapiens) (UniProt P09038). The assay is described as follows: basic fibroblast growth factor binding to printed compounds – biochemical, small-molecule microarray, 635/667 nm fluorescence, primary screen (AID 1133). Particulars: FGF2, fluorescence 635/667, higher = more signal.
Assay [7] in a line: JC-1 mitochondrial potential readout, lung cancer cells – cell-based, A549, JC-1 fluorescence, basal, 24 h, 100 nL, profiling panel (AID 1138).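 Further: A549 lung adenocarcinoma cells under basal conditions with no added stimulus; test concentration not given here.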 Particulars: higher = more signal.
Another assay relates to Lefty1. The assay is described as follows: Lefty1 protein binding to printed compounds – biochemical, small-molecule microarray, 635/667 nm fluorescence, primary screen (AID 1139). Particulars: fluorescence 635/667, higher = more signal.
Assay [8] deals with wheat germ agglutinin (Triticum aestivum), Alexa647-labelled. Description: Alexa647-WGA lectin binding to printed small molecules – biochemical, small-molecule microarray, 635/667 nm fluorescence, artefact control for SMM control-protein annotation, profiling panel (AID 1140).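 Further: score merges 667 nm feature emission with signal to noise over triplicate slides.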 To be noted: WGA-A647 binding, 635 nm fluorescence, higher = more signal.
In assay [9] the target is Luciferin 4-monooxygenase (Photinus pyralis) (UniProt P08659). The assay is described as follows: inhibition of purified Photinus pyralis luciferase – biochemical, luminescence, purified enzyme, 2006 set, primary screen (AID 1141).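 Further: cell-free assay with purified firefly luciferase at 100 ng per well in PBS; test concentration not given here.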 To be noted: purified firefly luciferase, SteadyGlo luminescence, 30 min; higher = more signal, called active from +8 up or from −8 down.
Assay [10] concerns Wnt5a (protein binding on small-molecule microarray). The assay is described as follows: small molecules binding Wnt5a protein – biophysical, small-molecule microarray, 635/667 nm fluorescence, primary screen (AID 1142).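 Further: fluorescence read at 667 nm with signal to noise per printed feature.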 Particulars: 635 nm fluorescence, higher = more signal.
Assay [11] in a line: ATP-based viability of Huh7 replicon cells – cell-based, CellTiter-Glo luminescence, basal, 48 h, cytotoxicity control for HCV replication inhibitor project, primary screen (AID 1143).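 Further: Huh7 hepatoma cells carrying a hepatitis C replication reporter with no stimulus; test concentration not given here.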 Particulars: higher = more signal, called active from +8 up or from −8 down.
The nature of assay [12]: Pseudomonas biofilm growth suppression – PAO1 strain, BacTiter-Glo luminescence, LB-PBS, primary screen (AID 1144). Particulars: P. aeruginosa PAO1 biofilm, 12 h, higher = more signal.
Assay [13] is described as follows: basal CRE-LacZ reporter activity in PC12 – cell-based, unstimulated, primary screen (AID 1145). To be noted: no forskolin, luminescence, 4.5 h, higher = more signal, called active from +8 up or from −8 down.
Assay [14] is described as follows: forskolin-driven CRE-LacZ activity in PC12 – cell-based, CRE-LacZ reporter, forskolin-stimulated, primary screen (AID 1146).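 Further: PC12 cells with 6xCRE LacZ reporter stimulated by forskolin 10 µM; beta-galactosidase reporter signal reflecting CREB driven transcription.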 Particulars: luminescence, 4.5 h, higher = more signal, called active from +8 up or from −8 down.
The target in assay [15] is Streptavidin (Streptomyces avidinii) (UniProt P22629). Description: compounds binding control protein streptavidin – biophysical, small-molecule microarray, 635/667 nm fluorescence, artefact control for SMM compound annotation, primary screen (AID 1147).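 Further: signal reflects streptavidin binding to arrayed compounds as a control protein.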 Particulars: higher = more signal.
The nature of assay [16]: probe aInhba binding on compound microarray – biochemical, small-molecule microarray, 635/667 nm fluorescence, primary screen (AID 1148).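 Further: score merges 667nm spot fluorescence with signal-to-noise for antibody binding to printed compounds.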 Particulars: higher = more signal.
Assay [17] has as its target Torsin-1A (Homo sapiens) (UniProt O14656). The assay is described as follows: TOR1A wild-type binding on microarray – cell lysate, small-molecule microarray, lysate, 635/667 nm, primary screen (AID 1149). To be noted: COS7 hTOR1A-WT lysate, 635 nm fluorescence, higher = more signal.
Assay [18] has the same target. Description: torsin A mutant lysate binding on microarrays – cell lysate, small-molecule microarray, COS7 lysate, 635/667 nm fluorescence, primary screen (AID 1150).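 Further: score pools 667 nm emission and signal to noise measuring lysate protein binding.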 To be noted: COS7 hTOR1A mutant lysate, 635 nm fluorescence, higher = more signal.
The test system of assay [19] is Sonic hedgehog protein (Shh). The assay is described as follows: Sonic hedgehog microarray binding compounds – biochemical, small-molecule microarray, 635/667 nm fluorescence, primary screen (AID 1151).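 Further: Shh protein binding to compounds spotted on small-molecule microarray slides; score combines spot fluorescence intensity with signal-to-noise across triplicate slides.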 To be noted: 635 nm fluorescence, higher = more signal.

Active and inactive are the calls of the source. Unless noted, how the calls were made is not given here.

Chain of Fibroblast growth factor 2 (Homo sapiens) (P09038 whole entry, looked up): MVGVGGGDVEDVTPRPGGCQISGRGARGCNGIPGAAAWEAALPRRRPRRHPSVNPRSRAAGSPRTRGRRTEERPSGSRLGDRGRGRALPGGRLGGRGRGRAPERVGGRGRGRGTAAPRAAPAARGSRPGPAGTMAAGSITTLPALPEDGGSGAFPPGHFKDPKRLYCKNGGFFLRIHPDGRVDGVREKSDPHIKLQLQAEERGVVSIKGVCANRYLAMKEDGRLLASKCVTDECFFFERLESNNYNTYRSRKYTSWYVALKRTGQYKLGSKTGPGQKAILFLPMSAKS
Chain of Torsin-1A (Homo sapiens) (O14656 whole entry, looked up): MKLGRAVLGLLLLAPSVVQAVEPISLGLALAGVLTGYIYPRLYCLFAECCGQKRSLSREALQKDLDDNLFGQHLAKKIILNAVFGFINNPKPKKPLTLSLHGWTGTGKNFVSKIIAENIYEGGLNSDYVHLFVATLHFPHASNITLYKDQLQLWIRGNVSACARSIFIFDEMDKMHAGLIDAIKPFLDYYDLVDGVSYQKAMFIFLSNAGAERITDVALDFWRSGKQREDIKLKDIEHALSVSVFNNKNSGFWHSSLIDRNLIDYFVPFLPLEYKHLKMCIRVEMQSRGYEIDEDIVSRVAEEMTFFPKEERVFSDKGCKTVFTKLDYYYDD
Chain of Streptavidin (Streptomyces avidinii) (P22629 whole entry, looked up): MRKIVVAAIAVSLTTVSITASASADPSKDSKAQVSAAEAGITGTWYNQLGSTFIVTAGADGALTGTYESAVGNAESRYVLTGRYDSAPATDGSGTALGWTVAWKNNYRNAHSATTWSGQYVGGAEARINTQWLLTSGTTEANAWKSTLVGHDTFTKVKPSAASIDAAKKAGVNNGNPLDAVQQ
Chain of Focal adhesion kinase 1 (Homo sapiens) (Q05397 whole entry, looked up): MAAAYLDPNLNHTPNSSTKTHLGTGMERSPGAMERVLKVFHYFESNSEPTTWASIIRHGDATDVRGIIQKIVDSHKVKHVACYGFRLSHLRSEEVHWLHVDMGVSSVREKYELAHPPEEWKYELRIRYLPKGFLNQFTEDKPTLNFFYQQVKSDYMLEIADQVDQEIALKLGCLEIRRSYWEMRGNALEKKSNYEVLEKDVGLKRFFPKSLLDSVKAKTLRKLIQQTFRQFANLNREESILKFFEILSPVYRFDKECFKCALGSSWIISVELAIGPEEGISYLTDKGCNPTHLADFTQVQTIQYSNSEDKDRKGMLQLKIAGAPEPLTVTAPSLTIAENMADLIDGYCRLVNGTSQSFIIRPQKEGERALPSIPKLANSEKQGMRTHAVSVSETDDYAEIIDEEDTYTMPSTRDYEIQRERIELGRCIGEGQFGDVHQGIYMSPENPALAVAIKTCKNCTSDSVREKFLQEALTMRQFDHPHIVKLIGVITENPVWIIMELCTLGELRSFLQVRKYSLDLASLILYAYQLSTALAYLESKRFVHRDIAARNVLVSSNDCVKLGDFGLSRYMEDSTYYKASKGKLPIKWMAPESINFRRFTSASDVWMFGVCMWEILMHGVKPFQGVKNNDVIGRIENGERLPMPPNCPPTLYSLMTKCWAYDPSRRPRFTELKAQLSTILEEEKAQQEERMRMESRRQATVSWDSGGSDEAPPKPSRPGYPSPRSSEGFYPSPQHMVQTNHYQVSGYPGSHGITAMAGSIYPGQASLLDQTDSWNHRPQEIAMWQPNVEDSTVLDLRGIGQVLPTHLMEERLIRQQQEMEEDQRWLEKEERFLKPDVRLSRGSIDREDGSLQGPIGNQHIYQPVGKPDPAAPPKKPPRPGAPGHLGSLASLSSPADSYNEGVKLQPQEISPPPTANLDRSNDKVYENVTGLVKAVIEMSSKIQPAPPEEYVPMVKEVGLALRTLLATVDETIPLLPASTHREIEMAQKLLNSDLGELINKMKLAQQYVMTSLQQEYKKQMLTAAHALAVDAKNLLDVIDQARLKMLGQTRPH
Chain of Follistatin (Homo sapiens) (P19883 whole entry, looked up): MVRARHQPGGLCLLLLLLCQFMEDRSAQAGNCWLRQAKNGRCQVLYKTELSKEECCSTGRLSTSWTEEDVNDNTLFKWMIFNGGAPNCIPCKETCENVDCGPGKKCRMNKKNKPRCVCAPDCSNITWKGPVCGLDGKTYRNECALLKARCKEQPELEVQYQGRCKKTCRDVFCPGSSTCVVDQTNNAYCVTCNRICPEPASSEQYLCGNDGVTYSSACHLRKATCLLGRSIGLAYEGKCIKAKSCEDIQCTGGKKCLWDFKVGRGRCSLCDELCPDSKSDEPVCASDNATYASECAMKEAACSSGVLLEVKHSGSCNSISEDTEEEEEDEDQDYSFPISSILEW
Chain of Luciferin 4-monooxygenase (Photinus pyralis) (P08659 whole entry, looked up): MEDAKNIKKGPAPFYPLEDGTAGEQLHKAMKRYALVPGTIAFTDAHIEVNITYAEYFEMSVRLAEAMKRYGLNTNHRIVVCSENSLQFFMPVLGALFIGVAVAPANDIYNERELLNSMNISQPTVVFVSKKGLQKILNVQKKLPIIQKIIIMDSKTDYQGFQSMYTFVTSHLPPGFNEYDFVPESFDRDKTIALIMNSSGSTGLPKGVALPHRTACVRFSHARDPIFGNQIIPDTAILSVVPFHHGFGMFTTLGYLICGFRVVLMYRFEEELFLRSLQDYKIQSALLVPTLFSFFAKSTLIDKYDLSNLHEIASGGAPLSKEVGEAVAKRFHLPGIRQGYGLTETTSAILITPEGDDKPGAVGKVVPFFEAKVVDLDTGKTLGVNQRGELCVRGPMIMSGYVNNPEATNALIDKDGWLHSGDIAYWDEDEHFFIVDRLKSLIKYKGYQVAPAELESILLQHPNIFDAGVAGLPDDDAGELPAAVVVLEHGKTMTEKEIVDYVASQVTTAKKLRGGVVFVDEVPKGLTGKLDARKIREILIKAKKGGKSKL

Take `C=CCOC(=O)[C@H]1[C@@H]2C(=O)O[C@@H](c3ccccc3)[C@@H](c3ccccc3)N2[C@@H](c2ccc(OCCOC(=O)[C@@H]3C[C@@H]4C(=O)N[C@@H](CCCCN(C)C)C(=O)N4[C@@H]3c3ccc(O)cc3)cc2)[C@]12C(=O)Nc1ccc(I)cc12`: the composite z-score in assay [1] was 2.26; in assay [2] it was 1.22; in assay [3], 0.565; in assay [4], 0.733; in assay [5], 1.16; in assay [6] it was 1.57. Moreover, the composite z-score in the assay with Lefty1 is 1.54; in [8], 0.81; in assay [10], 0.451; in assay [15] it was 0.218; in [16] it was 0.0082; in the assay with Torsin-1A (Homo sapiens) [17], 1.22. Moreover, the results for the composite z-score (in the assay with Torsin-1A (Homo sapiens) [18]; in [19]) were 0.671 and 1.71, respectively. The z-score in [7] was -1.63; in [9], -4.39 (inactive); in assay [11], -0.135 (inactive); in assay [12], -1.02 (inactive); in [13], -0.935 (inactive); in assay [14] it was 1.04 (inactive).
Consider `COc1ccc(C(=O)Nc2ccc(CN3C(=O)[C@@]4(O[C@@H](CC(=O)N5CCC[C@H]5CO)[C@H]([Si](C)(C)c5ccc(OC)cc5)[C@H]4C)c4ccccc43)cc2)cc1`, for which the composite z-score in assay [1] was -0.271; in assay [2] it was 1.2; in assay [3], 1.02; in [4], 0.655; in assay [5] it was 1.33; in assay [6] it was 1.68. For the same compound, the composite z-score in the assay with Lefty1 came out at 1.21; in [8] it was 0.763; in [10], 0.553; in assay [15], 0.648; in [16] it was 0.0074; with Torsin-1A (Homo sapiens) [17] it was 0.826. The results for the composite z-score (in the assay with Torsin-1A (Homo sapiens) [18]; in assay [19]) were 0.797 and 1.66, respectively. Further, the z-score in [7] was 3.25; in [9] it was -2.38 (inactive); in assay [11], -1.38 (inactive); in [12], -1.34 (inactive); in [13] it was 1.88 (inactive); in [14] it was -0.0184 (inactive).
`CN1C(=O)C2C=CC(C(O)c3ccccc3)N(Nc3ccccc3)C2C1=O` (stereo not given): the composite z-score was 0.75 in [1]; 0.717 in assay [2]; 0.61 in assay [3]; -0.022 in [4]; -1.07 in assay [5]; -1.39 in assay [6]. Besides, the composite z-score with Lefty1 is -0.279; in assay [8], 0.537; in [10] it was -0.244; in assay [15], -0.0782; in [16], -0.0195; with Torsin-1A (Homo sapiens) [17] it was -1.5. In addition, the composite z-score in the assay with Torsin-1A (Homo sapiens) [18] is 0.254; in [19] it was -1.58. The z-score in [7] was -0.419; in [9], -0.315 (inactive); in assay [11], 0.658 (inactive); in assay [12], -0.231 (inactive); in [13] it was 0.626 (inactive); in assay [14] it was -0.206 (inactive).
In the case of `C=CC[C@@]1(C(=O)NCc2ccccc2)N=C(c2ccc(OCCCO)cc2)O[C@@H]1c1ccccc1N=[N+]=[N-]`, the composite z-score in assay [1] is 2.41; in assay [2], 1.24; in assay [3] it was 0.649; in assay [4], 0.993; in assay [5], 1.28; in assay [6], 0.281. In addition, the composite z-score in the assay on Lefty1 stood at 0.11; in assay [8], 1; in assay [10], 0.465; in [15], 1.15; in assay [16], 0.174; with Torsin-1A (Homo sapiens) [17], 1.23. Also, the results for the composite z-score (in the assay with Torsin-1A (Homo sapiens) [18]; in assay [19]) were 0.762 and -0.245, respectively. Further, the z-score in [7] is 0.444; in assay [9], -8.72 (active); in [11], -2.73 (inactive); in [12], -0.291 (inactive); in [13] it was 3.85 (inactive); in assay [14] it was 0.34 (inactive).
In the case of `COC(=O)[C@@]1(Cc2ccc(OC)cc2)[C@H]2c3cc(C(=O)N(C)C)n(Cc4cccc5ccccc45)c3C[C@H]2CN1C(=O)c1ccccc1`, the composite z-score in assay [1] is 1.54; in assay [2], 1.26; in assay [3], 0.306; in [4], 1.02; in assay [5] it was 0.202; in assay [6], -0.225. For the same compound, the composite z-score with Lefty1 was determined as 0.566; in [8], 1.03; in assay [10], 1.44; in [15], 0.697; in assay [16], 0.943; in the assay with Torsin-1A (Homo sapiens) [17], 0.817. Moreover, the composite z-score with Torsin-1A (Homo sapiens) [18] stood at 1.14; in [19], 0.659. For the same compound, the z-score in [7] is -0.78; in assay [9] it was 0.629 (inactive); in [11] it was -4.45 (inactive); in assay [12], -0.0601 (inactive); in assay [13] it was 0.0075 (inactive); in [14], 0.458 (inactive).
